Drawing on ChEMBL document CHEMBL3433997, “St. Jude Leishmania screening dataset” (2016), this text covers inhibition for 40 compounds.

Chain of Solute carrier family 2, facilitated glucose transporter member 1 (Homo sapiens) (P11166 whole entry): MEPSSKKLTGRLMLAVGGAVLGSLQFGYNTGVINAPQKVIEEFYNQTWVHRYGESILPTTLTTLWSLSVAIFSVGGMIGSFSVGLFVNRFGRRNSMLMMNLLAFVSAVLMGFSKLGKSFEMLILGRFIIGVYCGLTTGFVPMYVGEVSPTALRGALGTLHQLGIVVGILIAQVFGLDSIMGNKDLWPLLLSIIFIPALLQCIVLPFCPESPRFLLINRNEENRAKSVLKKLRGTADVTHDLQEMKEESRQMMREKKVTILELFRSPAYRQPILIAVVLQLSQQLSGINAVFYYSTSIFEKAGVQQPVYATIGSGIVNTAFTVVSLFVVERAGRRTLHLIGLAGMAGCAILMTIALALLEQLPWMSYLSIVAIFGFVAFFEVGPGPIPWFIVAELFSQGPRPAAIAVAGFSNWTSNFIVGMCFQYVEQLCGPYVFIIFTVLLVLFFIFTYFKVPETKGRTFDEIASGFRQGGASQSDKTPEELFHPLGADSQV

The first test addresses Solute carrier family 2, facilitated glucose transporter member 1 (Homo sapiens) (UniProt P11166). Description: ST_JUDE_LEISH: Cytotoxicity at 2uM final concentration against transgenic Leishmania Mexicana promastigotes LmGLUT1 that are glucose transport deficient and complemented with the human glucose transporter GLUT1. Activity is measured by DNA content using SYBR green in vitro. It is filed as functional.
In the case of `COc1cc(NC(=O)c2c(-c3c(F)cccc3Cl)noc2C)c(OC)cc1Cl`, the inhibition is -2.64%.
The same measure, in the same setting: under `CC(=O)Nc1ccc(CN2CCC(NC(=O)c3ccc(-c4cccc(OC(C)C)c4)s3)CC2)cc1` stands 6.04%; under `COc1ccc(Br)cc1/C=C/C(=O)Nc1ccc(C2CCN(C)CC2)cc1`, 3.58%; under `CCc1ccc(Cc2cnc3nc(N)nc(N)c3c2C)cc1CC`, -1.77%.
For the compound `CC1CCCN(Cc2cc(Cl)cc(Cl)c2O)C1` (stereo not given), the inhibition is -1.08%.
In the case of `CCCCN(CCCC)CCCN(CCCN(CCCC)CCCC)c1cc(C)nc(Nc2ccc(Cl)cc2)n1`, the inhibition was -0.03%.
On the same count and under the same terms, under `OCCOCn1cnc2cnc(N[C@H]3OC[C@H](O)[C@@H](O)[C@@H]3O)nc21` stands 0.99%.
The same measure, in the same setting: under `NC1=NC(c2ccccc2)(c2ccccc2)C(=O)N1Cc1ccccc1Br` stands 7.09%.
For `CCC(CC)C(CC(=O)NC(C)(C)CCc1ccccc1OC)Nc1ccc(C#N)c2ccccc12` (stereo not given), the inhibition stood at 4.46%.
Regarding `CCOC(=O)c1cnc2c(C(F)(F)F)cccc2c1Nc1ccc(O)cc1`, the inhibition was 10.8%.
For the compound `CN(C)CC(O)COc1ccc(Nc2ncc([N+](=O)[O-])c(Nc3ccccc3O)n2)cc1` (stereo not given), the inhibition was determined as 2.66%.
On to `CN(C)Cc1ccc2nc(-c3cccc(Cc4cc(Cl)ccc4OCc4ccc(Cl)cc4F)n3)[nH]c2c1`, for which the inhibition is -0.36%.
The same measure, in the same setting: under `Oc1ccc(Nc2nc(NCc3ccco3)c3ccccc3n2)cc1` stands 25.1%.
Same read-out and setting: the result for `CCCCCCCCc1c(C)nc(C)c(Br)c1O` reads 0.75%.
Still for that read-out and setting: under `N=C(N)NCCCN(Cc1ccccc1)c1ccc(Cl)cc1` stands 7.39%.
Take `CNC(=O)c1cc(F)c(F)cc1Nc1nc(Nc2cccc(CS(C)(=O)=O)c2)ncc1Cl`: the inhibition came out at 1.41%.
Same read-out and setting: under `COc1cc(C(=O)Nc2ccc3nc(N4CCN(C)CC4)cc(C)c3c2)cc(OC)c1OC` stands 1.09%; under `O=S(=O)(Nc1ccc(CCN2CCC(N3CCCCC3)CC2)cc1)c1ccccc1C(F)(F)F`, 13.5%; under `O=C(c1ccccc1)N1COCC(CCN2CCC(N3CCCC3)CC2)(c2ccc(Cl)c(Cl)c2)C1` (stereo not given), 2.71%.
Take `Nc1ncc(-c2cccc(F)c2)cc1-c1nc2cc(F)ccc2[nH]1`: the inhibition was 4.17%.
As for `CCCCCCCCOc1c(OCC)cc(Cc2cnc(N)nc2N)cc1OCC`, the inhibition was found to be 13.7%.
Same read-out and setting: under `COc1ccc2nccc([C@@H](O)CN3CCC(NCc4cc5cccc(OC)c5o4)CC3)c2c1` stands 1.32%; under `Cc1ccc(O)c(-c2cc(C(=O)Nc3ccc(S(=O)(=O)N4CCCCC4)cc3)[nH]n2)c1`, 3.32%.
On to `CCCC(=O)Nc1ccc(OCCCCN(Cc2ccccc2C(F)(F)F)c2ccc(C(F)(F)F)c(C#N)c2)cc1`, for which the inhibition is 6.19%.
Same read-out and setting: the result for `CCOc1ccc(C(=O)Nc2cc(Br)c3c(c2)CNCC3)cc1C(F)(F)F` reads -0.39%; that for `COc1cccc(C(=O)Nc2ccc(Nc3nc(C)cc(N(C)C)n3)cc2)c1OC`, 2.81%.
Consider `CSC1=NC(=Nc2c(C)cccc2C)C2(CCCCC2)N1c1ccccc1Cl`, for which the inhibition is -1.1%.
For `O=C(Cc1ccsc1)NCC(c1ccccc1Cl)c1c[nH]c2ccccc12` (stereo not given), the inhibition came out at 6.27%.
Same read-out and setting: under `CS(=O)(=O)NCCCNCc1ccc(-c2cccc(-c3nc4cc(C(F)(F)F)ccc4[nH]3)c2)cc1` stands 5.19%; under `COc1cccc(C2CCN(CCCCNC(=O)c3ccc(NC(=O)c4ccc(Cl)cc4)cc3)CC2)c1`, 2.77%; under `N#Cc1ccc(CCNc2nccc(-c3cccc(CN4CCNCC4)c3)n2)cc1`, 12.3%.
Still for that read-out and setting: the result for `COc1ccc2nccc([C@@H](O)CN3CCC(NC(=O)C(=O)c4c[nH]c5c(C)cccc45)CC3)c2c1` reads 0.46%; that for `CC1(C)CC2CC(C)(CN2C(=O)c2cc(C(C)(C)C)nn2Cc2ccccc2)C1` (stereo not given), 7.67%; that for `CCCN1CCN(Cc2ccc(-c3ccc(-c4nc5ccccc5[nH]4)s3)cc2)CC1`, -0.29%.
Same read-out and setting: the result for `CC(C)(C)CCN1CCC(NC(=O)c2ccc(-c3cccc(C(F)(F)F)c3)s2)CC1` reads 1.71%; that for `CC(C)CNCc1cccc(-c2ccc(CN(CCCN3CCN(C)CC3)C(=O)CCC3CCCC3)cc2)c1`, 38.9%; that for `CCCN1CCN(CCNC(=O)c2cccc(Nc3nccc(Nc4ccc(Oc5ccccc5)cc4)n3)c2)CC1`, 0.38%.
Turning to `Cn1c(NC(=O)CCCCCNC(=O)c2ccc(O)c(-c3ccc(Cl)c(Cl)c3)c2)nc2ccccc21`, the inhibition was found to be 1.81%.
Consider `CCCN(CCC)S(=O)(=O)c1ccc(C(=O)N2CCC(C(=O)OCC)CC2)cc1`, for which the inhibition was 6.42%.
On the same count and under the same terms, the result for `CN(C)c1cccc2c1nc(-c1ccco1)n2CCNCc1ccccc1` reads -0.08%.

The target in the next test is Hexose transporter 1 (Plasmodium falciparum) (UniProt O97467). In words: ST_JUDE_LEISH: Cytotoxicity at 2uM final concentration against transgenic Leishmania Mexicana promastigotes LmPfHT that are glucose transport deficient and complemented with the Plasmodium falciparum hexose transporter. Activity is measured by DNA content using SYBR green in vitro. It is filed as functional.
Turning to `COc1cc(NC(=O)c2c(-c3c(F)cccc3Cl)noc2C)c(OC)cc1Cl`, the inhibition was -1.52%.
Consider `CC(=O)Nc1ccc(CN2CCC(NC(=O)c3ccc(-c4cccc(OC(C)C)c4)s3)CC2)cc1`, for which the inhibition was 2.62%.
On the same count and under the same terms, under `COc1ccc(Br)cc1/C=C/C(=O)Nc1ccc(C2CCN(C)CC2)cc1` stands 3.16%.
Regarding `CCc1ccc(Cc2cnc3nc(N)nc(N)c3c2C)cc1CC`, the inhibition is 0.71%.
On the same count and under the same terms, under `CC1CCCN(Cc2cc(Cl)cc(Cl)c2O)C1` (stereo not given) stands -0.95%.
Still for that read-out and setting: the result for `CCCCN(CCCC)CCCN(CCCN(CCCC)CCCC)c1cc(C)nc(Nc2ccc(Cl)cc2)n1` reads 0.22%.
As for `OCCOCn1cnc2cnc(N[C@H]3OC[C@H](O)[C@@H](O)[C@@H]3O)nc21`, the inhibition was found to be 2.06%.
On to `NC1=NC(c2ccccc2)(c2ccccc2)C(=O)N1Cc1ccccc1Br`, for which the inhibition was found to be 4.75%.
On the same count and under the same terms, under `CCC(CC)C(CC(=O)NC(C)(C)CCc1ccccc1OC)Nc1ccc(C#N)c2ccccc12` (stereo not given) stands 3.53%; under `CCOC(=O)c1cnc2c(C(F)(F)F)cccc2c1Nc1ccc(O)cc1`, 8.44%; under `CN(C)CC(O)COc1ccc(Nc2ncc([N+](=O)[O-])c(Nc3ccccc3O)n2)cc1` (stereo not given), 3.7%.
As for `CN(C)Cc1ccc2nc(-c3cccc(Cc4cc(Cl)ccc4OCc4ccc(Cl)cc4F)n3)[nH]c2c1`, the inhibition is -0.21%.
Consider `Oc1ccc(Nc2nc(NCc3ccco3)c3ccccc3n2)cc1`, for which the inhibition came to 20.8%.
On the same count and under the same terms, under `CCCCCCCCc1c(C)nc(C)c(Br)c1O` stands -0.72%.
On to `N=C(N)NCCCN(Cc1ccccc1)c1ccc(Cl)cc1`, for which the inhibition was found to be 4.12%.
`CNC(=O)c1cc(F)c(F)cc1Nc1nc(Nc2cccc(CS(C)(=O)=O)c2)ncc1Cl`: the inhibition came to 1.35%.
For `COc1cc(C(=O)Nc2ccc3nc(N4CCN(C)CC4)cc(C)c3c2)cc(OC)c1OC`, the inhibition stood at 0.31%.
For `O=S(=O)(Nc1ccc(CCN2CCC(N3CCCCC3)CC2)cc1)c1ccccc1C(F)(F)F`, the inhibition worked out at 13.4%.
Consider `O=C(c1ccccc1)N1COCC(CCN2CCC(N3CCCC3)CC2)(c2ccc(Cl)c(Cl)c2)C1` (stereo not given), for which the inhibition was -0.49%.
With `Nc1ncc(-c2cccc(F)c2)cc1-c1nc2cc(F)ccc2[nH]1`, the inhibition was found to be 11.1%.
With `CCCCCCCCOc1c(OCC)cc(Cc2cnc(N)nc2N)cc1OCC`, the inhibition is 7.75%.
With `COc1ccc2nccc([C@@H](O)CN3CCC(NCc4cc5cccc(OC)c5o4)CC3)c2c1`, the inhibition was determined as 3.57%.
Turning to `Cc1ccc(O)c(-c2cc(C(=O)Nc3ccc(S(=O)(=O)N4CCCCC4)cc3)[nH]n2)c1`, the inhibition is 1.22%.
The same measure, in the same setting: the result for `CCCC(=O)Nc1ccc(OCCCCN(Cc2ccccc2C(F)(F)F)c2ccc(C(F)(F)F)c(C#N)c2)cc1` reads 5.86%.
On the same count and under the same terms, the result for `CCOc1ccc(C(=O)Nc2cc(Br)c3c(c2)CNCC3)cc1C(F)(F)F` reads -2.66%; that for `COc1cccc(C(=O)Nc2ccc(Nc3nc(C)cc(N(C)C)n3)cc2)c1OC`, 4.32%; that for `CSC1=NC(=Nc2c(C)cccc2C)C2(CCCCC2)N1c1ccccc1Cl`, -1.21%.
`O=C(Cc1ccsc1)NCC(c1ccccc1Cl)c1c[nH]c2ccccc12` (stereo not given): the inhibition came to 5.24%.
For `CS(=O)(=O)NCCCNCc1ccc(-c2cccc(-c3nc4cc(C(F)(F)F)ccc4[nH]3)c2)cc1`, the inhibition came out at 3.56%.
Same read-out and setting: under `COc1cccc(C2CCN(CCCCNC(=O)c3ccc(NC(=O)c4ccc(Cl)cc4)cc3)CC2)c1` stands 2.82%.
On to `N#Cc1ccc(CCNc2nccc(-c3cccc(CN4CCNCC4)c3)n2)cc1`, for which the inhibition is 12.8%.
For the compound `COc1ccc2nccc([C@@H](O)CN3CCC(NC(=O)C(=O)c4c[nH]c5c(C)cccc45)CC3)c2c1`, the inhibition was found to be 0.43%.
Take `CC1(C)CC2CC(C)(CN2C(=O)c2cc(C(C)(C)C)nn2Cc2ccccc2)C1` (stereo not given): the inhibition was found to be 7.75%.
Still for that read-out and setting: under `CCCN1CCN(Cc2ccc(-c3ccc(-c4nc5ccccc5[nH]4)s3)cc2)CC1` stands 2.1%.
Turning to `CC(C)(C)CCN1CCC(NC(=O)c2ccc(-c3cccc(C(F)(F)F)c3)s2)CC1`, the inhibition came out at 5.61%.
On to `CC(C)CNCc1cccc(-c2ccc(CN(CCCN3CCN(C)CC3)C(=O)CCC3CCCC3)cc2)c1`, for which the inhibition stood at 56.9%.
Same read-out and setting: the result for `CCCN1CCN(CCNC(=O)c2cccc(Nc3nccc(Nc4ccc(Oc5ccccc5)cc4)n3)c2)CC1` reads 0.74%; that for `Cn1c(NC(=O)CCCCCNC(=O)c2ccc(O)c(-c3ccc(Cl)c(Cl)c3)c2)nc2ccccc21`, 1.73%; that for `CCCN(CCC)S(=O)(=O)c1ccc(C(=O)N2CCC(C(=O)OCC)CC2)cc1`, 5.73%.
Still for that read-out and setting: under `CN(C)c1cccc2c1nc(-c1ccco1)n2CCNCc1ccccc1` stands 1.58%.
